Potency and affinity values are given separately. Active and inactive are the calls of the source.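 Rule for the calls: active = cell-killing curve whose half-maximal dose falls at or below double the top accepted dose; inconclusive = flat fit with drops of 30 to 70%, or poor fit; inactive = the rest, including signal rises.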
Test: viability loss in mouse NIH3T3 cells – cell-based, CellTiter-Glo luminescence, dry powder, cytotoxicity control for PglD inhibitor project, dose response (AID 652044)
Settings: CellTiter-Glo ATP luminescence, 48 h; series mostly up to 26 µM; activity change, negative = cytotoxic: at the top concentration

| SMILES | activity change, negative = cytotoxic |
| --- | --- |
| CC(=O)N[C@H]1CC[C@H](CC(=O)NCc2ccc(Cl)cc2)O[C@H]1CO | -2.34% (inactive) |
| O=C(N[C@H]1C=C[C@@H](CC(=O)N2CCCCC2)O[C@H]1CO)c1ccc2c(c1)OCO2 | -2.65% (inactive) |
| CO[C@H]1CN(C)C(=O)c2cc(NC(C)=O)ccc2OC[C@@H](C)NC[C@@H]1C | 5.85% (inactive) |
| Cc1noc(C)c1NC(=O)Nc1cccc2c1O[C@H](CN(C)C(=O)Nc1cccc3ccccc13)[C@@H](C)CN([C@H](C)CO)C2=O | 0.326% (inactive) |
| O=C(C[C@@H]1C[C@@H]2c3cc(NC(=O)NC4CCCCC4)ccc3O[C@@H]2[C@@H](CO)O1)NCc1cccnc1 | 2.95% (inactive) |
| C/C=C/c1cnc2c(c1)C(=O)N([C@@H](C)CO)C[C@H](C)[C@@H](CN(C)C(=O)c1cccnc1)O2 | -12.1% (inactive) |
| O=C(C[C@@H]1CC[C@@H]2[C@H](COC[C@@H](O)CN2Cc2ccc(F)cc2)O1)N1CCc2ccccc2C1 | 6.57% (inactive) |
| CC=Cc1ccc2n(c1=O)C[C@@H]1[C@@H](CO)[C@H](C(=O)NCCOC)[C@H]2N1Cc1nccs1 (mixture of isomers) | 7.23% (inactive) |
| C[C@H]1CN([C@@H](C)CO)C(=O)c2cccc(NC(=O)Nc3ccccc3)c2O[C@H]1CN(C)C | -4.25% (inactive) |
| CO[C@@H]1CN(C)C(=O)c2ccc(NS(C)(=O)=O)cc2OC[C@@H](C)N(C(=O)C2CCOCC2)C[C@H]1C | 8.99% [at 23.5 µM] (inactive) |
| CCC(=O)Nc1ccc2c(c1)OC[C@@H](C)N(Cc1ccccn1)C[C@@H](C)[C@H](OC)CN(C)C2=O | 6.56% (inactive) |
| COCC#Cc1cnc2c(c1)C(=O)N([C@@H](C)CO)C[C@H](C)[C@@H](CN(C)C(=O)C1CCC1)O2 | -10.5% (inactive) |
